Sampled rows, rich in hits. Any-hit rate of the full collection: about 9.9%.
MCF10A rereplic: induces DNA re-replication in MCF 10a normal breast cells. 350,000 tested, 2.9% active. Potency, µM (doses to about 46.1 µM), inactives show top-dose activity, positive = re-replication, most hits filed as activators. MCF 10A DNA re-replication, Hoechst nuclear intensity, 48 h; also: potency is read from the fitted curve at half-maximal effect; % of control where 0% means no effect; nearly all actives have a fitted effect of over 50% in size
SW480 rerep: DNA re-replication induction in SW480 cells. SW480 DNA re-replication, Hoechst DNA content imaging, 48 h. Potency, µM (top dose mostly 46.1 µM), for inactives: at the highest dose re-replication activation, most hits filed as activators. 340,000 tested, 1.8% active. AID 624297; also: potency is read from the fitted curve at half-maximal effect; % of control where 0% means no effect; nearly all actives have a fitted effect of over 55% in size
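Compounds, transferred as 23 nL by pin tool, were incubated with cells for 48 hr; DNA content per nucleus was then quantified by Hoechst staining and fluorescence plate imaging.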
KB-V1 cytotox: KB-V1 MDR subline cytotoxicity; KB-V1 MDR cells viability, CellTiter-Glo, 72 h; Potency, µM (series often up to 46.1 µM), hits mostly cytotoxic; 400,000 tested, 3.4% active; AID 1347076; also: potency is read from the fitted curve at half-maximal effect; % is scaled to controls: 0 for no effect and ±100 for the full control effect; nearly all actives have a fitted effect of over 60% in size
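KB-V1, DMEM (no phenol red) + 10% FBS; cpd pin-transferred, titration series; 72 h, 37 degrees C; CellTiter-Glo, luminescence. Data normalized, curve-fit.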
KB-3-1 tox: KB-3-1 parental cell cytotoxicity; Potency, µM (top dose mostly 46.1 µM), usual class: cytotoxic; 400,000 tested, 1.4% active; KB-3-1 viability, CellTiter-Glo ATP luminescence, 72 h; also: potency is read from the fitted curve at half-maximal effect; % is scaled to controls: 0 for no effect and ±100 for the full control effect; nearly all actives have a fitted effect of over 60% in size
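Parental KB-3-1 viability, qHTS format: 72 h compound exposure, 37 °C; CellTiter-Glo; media-only wells and DMSO plates as controls; concentration-effect fits on corrected data.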
IL1B secr inh: blocks inflammasome-driven IL-1 beta release | 360,000 tested, 4.7% active | activity change, % at 57.5 µM | THP-1 LPS/ATP IL-1B secretion, AlphaLISA, 16 h; hits give low values; in the data active = activity change below about -50%; inconclusive = mostly about -30% to -49%; also: % is scaled to controls: 0 for no effect and ±100 for the full control effect
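THP-1 cells pretreated 1 hr with compounds (up to 57.5 uM final), then stimulated with LPS (250 ng/mL final) plus ATP (1.25 mM final); secreted IL-1B measured by AlphaLISA after 16 hr, decreased signal indicating inhibition.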
Starred values were filed as active, the others as inactive; i = inactive; ? = inconclusive; nt = no result given; ! = repeats disagree; [ ] = dose if it differs, or a comment. Unless noted, calls follow the shape of the dose curve; as a rule, active = well fitted curve in the direction sought with a large enough effect; inconclusive = small, poorly fitted or top-dose-only effect, or another doubt; inactive = no such curve, though single readings can be large; an effect the other way counts as inactive or inconclusive.

SMILES	MCF10A rereplic	SW480 rerep	KB-V1 cytotox	KB-3-1 tox	IL1B secr inh
COc1ccc(NC(=O)CSc2nc(-c3cccs3)cc(C(F)(F)F)n2)cc1Cl	nt	nt	5.2µM*	i	nt
Cc1ccc(Nc2nc(N)nc(CN3CCN(Cc4ccc5c(c4)OCO5)CC3)n2)cc1C	5%	1%	?	i	-74*
COc1ccccc1CN(C)CC(=O)Nc1ccc(Cl)cc1F	1.2µM*	-60%	i	i	0
COc1ccc(CNCCS(=O)(=O)NCc2ccc(OC)cc2)cc1	-2%	2%	i	i	35
CC(=O)c1ccc(OCCCC(=O)NC2CCCc3ccccc32)cc1 (centres undefined)	-5%	-73%	16µM*	i	-1
Cc1cc(N2CCN(S(=O)(=O)c3ccc(Cl)cc3)CC2)c2ccccc2n1	-6%	-8%	18µM*	?	-64*
CC(=O)c1cc2c(cc1NS(=O)(=O)c1ccc(C)cc1)OCCO2	15µM*	?	16µM*	i	7
CSc1ccc(S(=O)(=O)NCC(=O)OCC(=O)N2CCCCC2C)cc1[N+](=O)[O-] (centres undefined)	0%	1%	?	i	9
CC(C)(C)OC(=O)NCCCC[C@H](NC(=O)c1[nH]cnc1C(=O)N[C@@H](Cc1ccccc1)C(=O)OC(C)(C)C)C(=O)OC(C)(C)C	29%	-1%[9.22 µM]	i	?	-56*
Cc1c(Br)c([N+](=O)[O-])nn1CC(=O)NCCc1c[nH]c2ccccc12	4%	0%	?	i	-14
COCCCn1c(=N)c(C(=O)NCc2ccco2)cc2c(=O)n3cccc(C)c3nc21	nt	nt	?	i	nt
O=C(COC(=O)c1n[nH]c(=O)c2ccccc12)Nc1ccccc1F	0%	0%	?	i	-6
Cc1ccc2nc3c(cc2c1)c(NC(=O)c1ccco1)nn3CC(C)C	12%	?	i	i	-24
O=C(NN=C(c1ccccc1)c1ccccn1)c1ccccc1	?	10µM*	?	?	-99*
CCOc1ccc(N)c(SSc2cc(OCC)ccc2N)c1	?	17%	i	i	0
COCCNC(=O)C1(C)CCCN(C(=O)CCc2ccccc2)C1 (centres undefined)	nt	nt	i	i	-6
COC(=O)c1sc(NC(=O)C(C)C)c(C(=O)OC)c1C	2%	-3%	i	i	16
CN(C)c1ccc(/C=C2\Oc3ccc(C#Cc4cccc(N)c4)cc3C2=O)cc1	4.6µM*	5.2µM*	i	?	-18
CCOc1ccc(NC(=O)c2oc3ccccc3c2NC(=O)Cc2cccs2)cc1	nt	nt	i	i	nt
C=CCC(Nc1ccccc1)C12C=CC(O1)C(C(=O)OC)=C2C(=O)OC (centres undefined)	13µM*	?	?	18µM*	-113*
Clc1cccc(Cl)c1Cn1cnc2c(NCc3ccco3)ncnc21	16µM*	10µM*	3.5µM*	?	10
CCC(C)NS(=O)(=O)c1cc2c3c(c1)CCN3C(=O)CC2 (centres undefined)	0%	-2%	?	i	-18
CC1CCc2nc(/C(C#N)=C/c3ccncc3)sc2C1 (centres undefined)	?	7.3µM*	?	i	-13
COc1ccc(C(=O)/C=C/c2ccc(OC3CSC3)cc2)cc1OC	?	?	i	i	-88*
Cc1csc(SC(C)C(=O)NCC2CCCO2)n1 (centres undefined)	-1%	-9%	i	?	15
SMILES	MCF10A rereplic	SW480 rerep	KB-V1 cytotox	KB-3-1 tox	IL1B secr inh
CC(/C=C1\SC(=S)N(NC(=O)c2ccncc2)C1=O)=C\c1ccccc1	0%	6%	i	i	-79*
Cn1c(Cc2cccc3ccccc23)nnc1SCC(=O)N1CCN(c2ccccc2)CC1	7%	12%	15µM*	i	-4
COCCCNC(=O)CC1C[C@H](C(=O)N(C(C)C)C(C)C)[C@@]2(C)c3[nH]c4ccccc4c3CCN2C1=O (some centres undefined)	7%	-20%	i	i	-2
O=C1CSC(c2cccs2)N1c1ccccc1 (centres undefined)	-3%	-2%	i	?	22
CCOC(=O)Nc1oc2ccccc2c(=O)c1C	0%	-6%	i	i	19
Oc1ccc(N2CCN(c3ccnc4cc(Cl)ccc34)CC2)cc1	?	?	15µM*	16µM*	-12
Cc1ccc(C)c(Cn2c(C)nc3c(sc(=S)n3-c3ccccc3)c2=O)c1	6%	0%	i	i	19
O=C(c1ccc2c3n(nc2c1)-c1ccccc1CO3)N1CCCCC1	2%	-5%	10µM*	9.2µM*	-4
O=C(c1cc(COc2c(F)cccc2F)on1)N1CCC(c2ccccc2F)C1 (centres undefined)	-14%	?	i	i	?
CCOC(=O)C(=C1Nc2ccccc2N1)n1c(-c2cccnc2)nc2ccccc21	nt	nt	21µM*	?	-2
CCc1nn(C(C)C(=O)NCc2ccc(Cl)cc2)c(=O)c2cc3occc3n12 (centres undefined)	12%	-4%	i	i	-19
O=C(CN1C(=O)CCC1=O)Nc1nc(-c2ccc3ccccc3c2)cs1	1.5µM*	-38%	i	i	-26
Cc1ccc(CN2C(=O)C3(SCC(=O)N3c3ccc(C)c(C)c3)c3ccccc32)cc1 (centres undefined)	nt	nt	18µM*	21µM*	nt
O=C(Nc1ccc(Nc2ccccc2)cc1)c1c(Cl)cccc1Cl	23µM*	1%	i	i	-87*
COc1ccc2cc3c(N)nn(C(=O)Cc4c[nH]c5ccccc45)c3nc2c1	?	?	i	?	-98*
O=c1[nH]c(SCc2nc3c(cnn3-c3ccccc3)c(=O)[nH]2)nc2ccccc12	?	0%	?	2.1µM*	5
COCc1cc(C)nc2sc(C(=O)Nc3ccc(C(=O)OC)cc3)c(N)c12	?	-2%	i	i	9
NC(Cc1ccc(C(F)(F)F)cc1)c1csc(NC(=O)Nc2ccccc2Cl)n1 (centres undefined)	nt	nt	i	i	-72*
O=C(CN1C(=O)CCC1=O)Nc1nc(-c2ccccn2)cs1	9%	-3%	i	i	-22
O=C(Nc1cccc2ccccc12)c1ccc([N+](=O)[O-])s1	?	?	i	i	15
CC(=O)Nc1ccc(S(=O)(=O)Nc2cccc3cccnc23)cc1	0%	-4%	?	i	54
CC(C)(C)c1ccc(-n2nc(C#N)c(Cl)cc2=O)cc1	2.9µM*	4.1µM*	?	?	-97*
CCCCN1CC(=O)N2[C@H](c3ccc(OC)cc3)[C@@H]3C(=O)N(CC)C(=O)[C@@H]3[C@]2(Cc2ccccc2)C1=O	-27%	-2%	i	i	1
COc1cc(Cl)c(C)cc1NC(=O)CN1CCN(C(=O)C2CC2)CC1	-13%	?	21µM*	i	2
C=C1CCC[C@]2(C)C[C@H]3OC(=O)C(CNCC(C)C)[C@H]3CC12 (some centres undefined)	-10%	?	i	i	-69*

Bioassay records as filed in PubChem.
